# From PubChem BioAssay
# IL-1B inflam inh = qHTS for Inhibitors of Inflammasome Signaling: IL-1-beta AlphaLISA Primary Screen; 360,000 compounds, 4.7% hits; THP-1 LPS/ATP IL-1B secretion, AlphaLISA, 16 h; stronger effect = lower value; activity change, % at 57.5 µM; in the data active = activity change below about -50%; inconclusive = mostly about -30% to -49%
#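 Secreted IL-1B measured by AlphaLISA bead assay after 16 h compound exposure of THP-1 cells; compounds (final up to 57.5 uM) added 1 h before LPS (250 ng/mL) and ATP (1.25 mM) stimulation; lower signal means less secretion.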
# RORgamma inh = qHTS for inhibitors of ROR gamma transcriptional activity; Nuclear receptor ROR-gamma (Mus musculus), P51450; Drosophila S2 Gal4-RORgamma UAS-luciferase reporter, 20 h; Potency, µM (doses to about 53.6 µM), for inactives: at the highest dose activity change, negative = inhibition, most hits filed as inhibitors; 310,000 compounds, 5.4% hits; AID 2551, 2010; also: potency is read from the fitted curve at half-maximal effect; nearly all actives have a fitted effect of over 60% in size
# Target sequence (P51450 whole entry, looked up, the tested form may be a part): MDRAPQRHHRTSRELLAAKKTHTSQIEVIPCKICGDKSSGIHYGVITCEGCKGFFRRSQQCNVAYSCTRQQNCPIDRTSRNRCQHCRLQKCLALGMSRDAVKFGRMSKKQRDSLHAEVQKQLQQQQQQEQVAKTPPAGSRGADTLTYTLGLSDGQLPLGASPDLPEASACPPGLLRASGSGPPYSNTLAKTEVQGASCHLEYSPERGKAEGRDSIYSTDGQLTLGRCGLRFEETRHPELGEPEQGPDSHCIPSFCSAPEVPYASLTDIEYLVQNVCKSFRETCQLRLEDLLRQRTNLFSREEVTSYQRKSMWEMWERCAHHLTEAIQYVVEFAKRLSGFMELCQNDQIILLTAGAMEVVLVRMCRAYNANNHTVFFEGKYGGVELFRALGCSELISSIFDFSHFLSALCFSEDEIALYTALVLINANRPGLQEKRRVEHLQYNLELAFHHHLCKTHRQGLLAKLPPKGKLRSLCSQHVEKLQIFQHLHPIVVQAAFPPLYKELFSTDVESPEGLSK
#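 A Gal4/UAS one-hybrid system in insect cells: metallothionein-promoter Gal4–ROR gamma fusion plus Photinus luciferase reporter. Copper sulfate 700 uM final, 20 hr ambient incubation, luminescent detection after 10 min with reagent.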
# VP16 counter = VP16 counterscreen qHTS for inhibitors of ROR gamma transcriptional activity; Drosophila S2 Gal4-VP16 UAS-luciferase, luminescence, 20 h; Potency, µM (series often up to 53.6 µM), inactives show at the top dose activity, negative = inhibition, hits mostly inhibitors; 310,000 compounds, 3.5% hits;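 also: Gal4-VP16 expression switched on by copper sulfate through the metallothionein promoter; potency is read from the fitted curve at half-maximal effect; nearly all actives have a fitted effect of over 50% in size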
# LDHA block = qHTS assay for inhibitors of human lactate dehydrogenase; 480,000 compounds, 0.15% hits; L-lactate dehydrogenase A chain (Homo sapiens), P00338; AID 1347041, 2019; activity change, % (values are at about 110 or 230 µM); purified LDHA, NADH/diaphorase-resazurin fluorescence; stronger effect = lower value; in the data active = activity change below about -30%; inconclusive = mostly about -25% to -30%;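 also: plate controls were DMSO wells for no effect and wells without enzyme for full effect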
#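 Human LDH5 (2 nM) was incubated with 0.06 mM NADH and 0.2 mM pyruvate for 5 min at room temperature in Tris pH 7.4. Remaining NADH was coupled through diaphorase/resazurin, and resorufin fluorescence was read at 0 and 20 min.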
# DT40 TDP1 no CPT = qHTS for Inhibitors of human tyrosyl-DNA phosphodiesterase 1 (TDP1): qHTS in cells in absence of CPT | DT40 Tdp1-/- hTDP1 cells, no CPT, ATP luminescence, 48 h | Potency, µM (series often up to 46.2 µM), without a hit: at the highest dose activity change, negative = growth inhibition, usual class: inhibitors | 420,000 compounds, 15% hits; also: potency is read from the fitted curve at half-maximal effect; nearly all actives have a fitted effect of over 55% in size
#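 Chicken DT40 Tdp1-/- cells complemented with human TDP1, screened without camptothecin (DMSO vehicle only), 400 cells/well. Compounds pin-transferred, cells incubated at 37 °C for at least 48 hr. Growth read as ATP-dependent luminescence (CellTiter-Glo, 30 min at RT).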
# DT40 TDP1 CPT = qHTS for Inhibitors of human tyrosyl-DNA phosphodiesterase 1 (TDP1): qHTS in cells in presence of CPT | Potency, µM (top dose mostly 46.2 µM), for the others: at the highest dose activity change, negative = growth inhibition, usual class: inhibitors | chicken DT40 Tdp1-/-;hTDP1 cells + 20 nM CPT, ATP luminescence, 48 h | 420,000 compounds, 12% hits; also: potency is read from the fitted curve at half-maximal effect; nearly all actives have a fitted effect of over 55% in size
#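 Chicken DT40 Tdp1-/- cells stably complemented with human TDP1 were seeded at 400 cells/well in medium containing 20 nM camptothecin, exposed to pin-transferred compounds, and grown at 37 °C for at least 48 hr. Viability was read as ATP luminescence.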
# Starred values were filed as active, the others as inactive; ? = inconclusive; . = no result given; [ ] = dose if it differs, or a comment. Most compounds without a hit are left out; they make up all but 18% or so of the library. Unless noted, calls follow the shape of the dose curve; as a rule, active = well fitted curve in the direction sought with a large enough effect; inconclusive = small, poorly fitted or top-dose-only effect, or another doubt; inactive = no such curve, though single readings can be large; an effect the other way counts as inactive or inconclusive. Unless noted, % is scaled to controls: 0 for no effect and ±100 for the full control effect.
SMILES,IL-1B inflam inh,RORgamma inh,VP16 counter,LDHA block,DT40 TDP1 no CPT,DT40 TDP1 CPT
O=C(O)CCN1CCNCC1,.,.,.,0,.,.
C[C@@H](NCCc1ccc(O)cc1)[C@@H](O)c1ccc(O)cc1,-5,.,.,-4,-2%,8%
Cc1cccc(-c2cc(C(=O)Nc3cccc(C(F)(F)F)c3)[nH]n2)c1O,.,.,.,-11,.,.
O=C(Cn1cnc2sc(-c3ccccc3)cc2c1=O)NCCc1ccccc1,41,-1%,?,-5,?,?
O=C(Cc1ccc(Cl)c(Cl)c1)NCc1cccs1,.,.,.,2,.,.
Cc1ccc(-n2cc(CNCCc3ncc(C)[nH]3)c(-c3ccc(F)cc3)n2)cc1,-82*,-80%,?,2,?,16µM*
CCCCCCCCCCCCCCCC[n+]1cccc(C(=O)N(CC)CC)c1,-63*,-19%,-18%,13,2.6µM*,2.9µM*
CC(=O)c1ccc(OCCCC(=O)Nc2ccc(Cl)c(S(=O)(=O)N3CCOCC3)c2)cc1,29,.,.,-9,21µM*,16µM*
CCCCCC(=O)NNC(=O)Cc1ccc([N+](=O)[O-])cc1,21,18%,-12%,-4,3%,6%
CC(=O)n1cc(Nc2ccc([N+](=O)[O-])cc2)c2ccccc21,17,-36%,-3%,-10,?,?
CCC(C)c1ccc(NC(=S)NC(C)C2CCCO2)cc1 (configuration not stated),16,6.3µM*,18µM*,-4,26µM*,-18%
Cc1ccc(-n2c(-c3ccco3)nc3c(cnn3-c3ccccc3Cl)c2=O)cc1,.,.,.,-2,-21%,-4%
O=C(CSc1nc2ccccc2n1Cc1cccc(F)c1)NCc1ccccc1,.,.,.,-12,?,?
O=C(Cn1ncn2c(cc3ccccc32)c1=O)NCc1ccco1,21,5.6µM*,-9%,-2,0%,-14%
CCCNC(=O)NC(=O)CSc1nc2ccccc2n1CC(C)C,2,?,-6%,-3,?,?
CC1CCC(NC(=O)C2CC(=O)Nc3cc(F)ccc32)CC1 (configuration not stated),.,.,.,7,.,.
Cc1ccc(NC(=O)NCC2CCN(Cc3cccc(Cl)c3)CC2)cc1Cl,-100*,20µM*,-24%,0,16µM*,?
Cc1cccc(N2CCN(C(=O)c3c4c(nc5ccccc35)C(=O)N(C3CCCCC3)C4)CC2)c1C,.,.,.,9,5.8µM*,7.3µM*
CCc1ccc(-c2cc(C)no2)cc1S(=O)(=O)N1CCN(c2ccccc2OC)CC1,-1,-29%,0%,0,?,?
Fc1ccc(CSc2nc(-c3ccccc3)cc(C(F)(F)F)n2)cc1,.,.,.,13,.,.
Cn1c(=O)c2c(nc(SCc3cccc(F)c3)n2Cc2ccccc2)n(C)c1=O,.,.,.,6,.,.
Cc1ccc(-n2nc(C)c(=O)c(-c3ccccc3)c2NC(=O)c2ccco2)cc1C,.,.,.,-1,.,.
C=CC[C@@H](CC(=O)N(CCO)Cc1ccccc1)C(=O)N[C@H](COC(=O)[C@@H](CC=C)Cc1ccc(F)cc1)C(C)(C)C,-83*,.,.,0,13µM*,21µM*
Cc1c(C(=O)Nc2cccc(Cl)c2)oc2ccc(S(=O)(=O)N(C)C3CCCCC3)cc12,.,.,.,-3,21µM*,?
Cc1cc(C)c(C)c(S(=O)(=O)N2CCC(C(=O)N3CC(C)CC(C)C3)CC2)c1C (configuration not stated),-75*,.,.,-2,26µM*,18µM*
SMILES,IL-1B inflam inh,RORgamma inh,VP16 counter,LDHA block,DT40 TDP1 no CPT,DT40 TDP1 CPT
CCOc1cc2[nH]c(=S)n(CCN3CCCCC3CC)c(=O)c2cc1OCC (configuration not stated),-24,-44%,-14%,-2,16µM*,?
CC(=O)SC(C[N+](=O)[O-])c1cn(C(C)=O)c2ccccc12 (configuration not stated),-82*,11µM*,?,11,2.9µM*,4.6µM*
CCOc1ccc(-c2cc(C(=O)N3CCCC3)c3ccccc3n2)cc1,1,-4%,17%,-4,23µM*,?
COc1ccccc1NC(=O)N(C)CCc1noc(C(=O)NCc2ccccc2)n1,.,.,.,-4,.,.
CC(=O)N(c1ccccc1Cl)S(=O)(=O)c1ccc(Cl)cc1,-17,30%,3%,-4,-28%,11%
CCOc1ccc(CCNC(=O)c2[nH]c(C)c(C(C)=O)c2CC)cc1OCC,30,-3%,0%,0,23µM*,18µM*
NS(=O)(=O)c1cc(C(=O)NC2CCSc3ccccc32)ccc1Cl (configuration not stated),-14,19%,10%,-66*,-20%,10%
NC(=O)c1cc2ccc(O)cc2oc1=NCc1ccccc1,-11,-7%,-16%,-1,?,18µM*
O=c1[nH]c(=O)c2nc3c4ccccc4c4ccccc4c3nc2[nH]1,-7,0%,-12%,-1,5.2µM*,8.2µM*
Cc1c(NC(=S)NC(=O)c2ccc(-c3ccc(Cl)cc3)o2)cccc1C(=O)O,26,19%,-17%,3,5%,3%
O=C(NCc1cccnc1)c1cnn(-c2ncc3c(n2)-c2ccccc2CCC3)c1C1CC1,.,.,.,.,?,-16%[9.04 µM]
Cc1ccccc1-c1nc(CSc2nc(C)c(CCO)c(=O)[nH]2)c(C)o1,.,.,.,4,.,.
CCN(C(=O)CN1C(=O)/C(=C/c2ccccc2)SC1=S)C1CCS(=O)(=O)C1 (configuration not stated),-10,6%,-16%,-2,?,23µM*
Cc1ccc(NC(=C(C#N)C#N)c2ccccc2)cc1,2,.,.,-5,12µM*,?
